# Activity calls are given as the source filed them. How the calls were made is not given here.
# Assay: C difficile toxins, biochemical counterscreen, UDPG substrate absence, confirmatory dose response (AID 720650)
# Conditions: series mostly up to 19.5 µM
row,SMILES,AC50
1,Cc1ccc(NC(=O)OC(C)N2CCCCC2)cc1NC(=O)OC(C)N1CCCCC1 (centres undefined),inactive
2,COc1ccc(Cl)cc1NC(=O)CSc1nnc(-c2ccco2)o1,> 39 µM (inactive)
3,CC(=O)c1cccc(OCC(=O)c2cc(C)n(-c3cc(C)on3)c2C)c1,12 µM (active)
4,O=C(Nc1ccc(O)cc1)C1CCCN1S(=O)(=O)c1ccc(F)cc1 (centres undefined),10.9 µM (active)
5,Cc1cc(C(=O)N2CCN(Cc3ccccc3)CC2)ccc1[N+](=O)[O-],inactive
6,CCOC(=O)c1sc2nc(OCCN3CCOCC3)cc(C)c2c1N,inactive
7,Cn1c(=O)[nH]c(=O)c2c1[nH]c(=S)n2CCCc1ccccc1,inactive
8,CS(=O)(=O)N1CCc2cc(C(=O)Nc3ccc(O)cc3)ccc21,14.8 µM (active)
9,COc1cccc(-n2c(SCC(=O)N3CCOCC3)nnc2-c2c[nH]c3ccccc23)c1,inactive
10,C[C@H](CO)N1C[C@H](C)[C@@H](CN(C)CC2CCCCC2)Oc2ccc(NC(=O)CCN3CCOCC3)cc2C1=O,inactive
11,CN(C)CCCNC(=O)C[C@H]1CC[C@@H]2[C@@H](COc3ccc(NC(=O)c4ccc5c(c4)OCO5)cc3C(=O)N2C)O1,inactive
12,Nc1ccc(-c2nc3ccc(N)cc3o2)cc1,12.5 µM (active)
13,Cc1ccc(S(=O)(=O)Oc2ccc(/C=N/NC(=O)c3nn(C)cc3[N+](=O)[O-])cc2)cc1,inactive
14,CC1C(=O)NN=C1c1ccc([N+](=O)[O-])cc1 (centres undefined),inactive
15,CCOc1ccc(S(=O)(=O)NCc2ccccc2Cl)cc1C(N)=O,> 39 µM (inactive)
16,C=CCc1ccc(O)c(-c2ccc(O)c(CC=C)c2)c1,> 39 µM (inactive)
17,COC(=O)C(Cc1ccccc1)NC(=O)CSc1nc(C)cc(=O)[nH]1 (centres undefined),inactive
18,CC(=O)Nc1ccc(S(=O)(=O)Nc2nc3ccccc3nc2-n2ccc(=NC(=O)c3ccc(F)cc3)cc2)cc1,inactive
19,O=C1Nc2ccccc2C1c1ncc(C(F)(F)F)cc1Cl (centres undefined),inactive
20,CCC(=Nc1ccccc1)C1=C(O)CCCC1=O,inactive

row,SMILES,AC50
1,COc1ccc(/C=N/N=C2/NC(=O)C(CC(=O)NC(N)=O)S2)cc1 (centres undefined),inactive
2,Cc1noc(/C=C/c2ccccc2F)c1S(=O)(=O)N1CCC(C(=O)N2CCN(C)CC2)CC1,inactive
3,CCOc1ccc(/C=N/n2nnnc2N)cc1O,inactive
4,CC(C)Sc1nnc(NC(=O)c2ccco2)s1,inactive
5,CC(=O)Nc1cccc(NC(=O)c2ccc(Br)cc2)c1,inactive
6,CC(=O)Nc1ccc(Oc2nc(-c3ccccn3)nc3ccccc23)cc1,11 µM (active)
7,CC(C)(C)OCC(O)CN1CCN(C(=O)c2ccccc2)CC1 (centres undefined),inactive
8,Cc1ccc2sc(NNC(=O)C3COc4ccccc4O3)nc2c1C (centres undefined),0.238 µM (active)
9,O=C(N/N=C/c1ccccn1)c1ccc([N+](=O)[O-])cc1Cl,inactive
10,COc1ccc(CNC(=O)C2=CC(c3ccc(OC)c(OC)c3)=NS(=O)(=O)N2C)cc1,> 39 µM (inactive)
11,O=c1[nH]c(CSc2nnc(Cc3ccccc3)o2)nc2ccccc12,inactive
12,NC(=O)NN=C1CC2CC1C1C=CCC21 (centres undefined),inactive
13,COc1ccc(CNC(=O)C2=CC(c3ccc(C)cc3)=NS(=O)(=O)N2C)cc1,inactive
14,COc1ccc(-c2ccc3c(c2)[C@@H]2[C@@H](CCN2C(=O)C2CC2)[C@H](CO)N3C)cc1,14.8 µM (active)
15,COc1ccc(C(=O)Nc2ccc3c(c2)C(=O)N(C)[C@@H]2CC[C@H](CC(=O)NCC4CC4)O[C@@H]2CO3)cc1,inactive
16,CC(=O)N(C)C[C@@H]1Oc2cc(/C=C/c3ccccc3)ccc2S(=O)(=O)N([C@H](C)CO)C[C@@H]1C,> 39 µM (inactive)
17,CCCc1cc(-c2n[nH]c(C(=O)OCC)c2-c2cscn2)c(O)cc1O,inactive
18,CN(CCN1CCOCC1)C(=O)CC1C(=O)NCCN1Cc1ccccc1C(F)(F)F (centres undefined),inactive
19,CC(C)(C)C(=O)C1=C(O)C(=O)N(c2ccccc2)C1c1ccccc1 (centres undefined),> 39 µM (inactive)
